Assay [1] in a line: qHTS assay to identify small molecule agonists of the AP-1 signaling pathway - cell viability counter screen (AID 1159525; calls by dose curve; also: nearly all actives have a fitted effect of over 55% in size). To be noted: ME-180 AP-1-bla cells viability, ATP luminescence, 5 h; series mostly up to 76.8 µM. A digest of the protocol:
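AP-1-bla ME-180 cells in Opti-MEM with 0.5% dialyzed FBS, compound exposure 5 h at 37 C in 15-point titration. Viability read in the same wells as ATP content by CellTiter-Glo luminescence, normalised to tetra-n-octylammonium bromide and DMSO controls.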
A general note: Quantitative high-throughput screening tests each substance at several concentrations.

Assay [2] is described as follows: qHTS assay to identify small molecule agonists of the AP-1 signaling pathway (AID 1159526; calls by dose curve). To be noted: ME-180 (cervical carcinoma) AP-1-bla reporter, beta-lactamase FRET ratio, 5 h; series mostly up to 76.8 µM.
In assay [3] the target is Retinoic acid receptor RXR-alpha (Homo sapiens) (UniProt P19793). Description: qHTS assay to identify small molecule agonists of the RXR signaling pathway (AID 1159527; calls by dose curve; also: nearly all actives have a fitted effect of over 35% in size). To be noted: HEK293T RXRa-UAS-bla, beta-lactamase ratio, 16 h; series mostly up to 76.8 µM. A digest of the protocol:
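Agonist mode; 9-cis retinoic acid positive control. HEK 293T UAS-bla reporter cells, 2% charcoal-stripped FBS, 16 hr compound exposure at 37 C/5% CO2. LiveBLAzer B/G FRET substrate 2 hr RT; ex 405, em 460/530 nm.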

Assay [4] is described as follows: qHTS assay to identify small molecule agonists of the RXR signaling pathway - cell viability counter screen (AID 1159529). Also: nearly all actives have a fitted effect of over 50% in size. Also: potency is read from the fitted curve at half-maximal effect. To be noted: RXR-alpha-bla HEK293T viability, CellTiter-Glo, 16 h; series mostly up to 76.8 µM. A digest of the protocol: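 Luminescence from CellTiter-Glo (30 min, RT) measured viability in the same wells as the beta-lactamase reporter readout. Cells: GeneBLAzer RXR-alpha HEK 293T, 2% charcoal-stripped FBS. Compound exposure 16 hr, 37 C.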

Assay [5] in a line: qHTS assay to identify small molecule antagonists of the retinoid acid receptor (RAR) signaling pathway - cell viability counter screen (AID 1159551). Also: nearly all actives have a fitted effect of over 35% in size. To be noted: C3RL4 cells viability, ATP luminescence (CellTiter-Glo), 6 h; series mostly up to 92.4 µM. A digest of the protocol:
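Retinol-stimulated (1 uM final) C3RL4 cells, compound 6 h, 37 C; readout CellTiter-Glo luminescence (ATP) after 30 min RT incubation.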

Assay [6] is described as follows: qHTS assay to identify small molecule agonists of the peroxisome proliferator-activated receptor delta (PPARd) signaling pathway - cell viability counter screen (AID 743211). Also: potency is read from the fitted curve at half-maximal effect; nearly all actives have a fitted effect of over 55% in size. To be noted: PPARd-bla HEK293H viability, CellTiter-Glo luminescence, 17 h; series mostly up to 62.6 µM. In outline:
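Read-out: CellTiter-Glo luminescence, 30 min RT, measured in the same wells as the beta-lactamase reporter. Cells: GeneBLAzer PPAR delta UAS-bla HEK293H, 3000 cells/well, compound exposure 17 h at 37C.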

The target in assay [7] is Peroxisome proliferator-activated receptor delta (Homo sapiens) (UniProt Q03181). Nature of the assay: qHTS assay to identify small molecule antagonists of the peroxisome proliferator-activated receptor delta (PPARd) signaling pathway (AID 743215; active = well fitted inhibition curve with a large enough effect in the signal ratio in the repeat runs, not every such curve was filed as active; the % refers to the signal ratio;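 also: cells stimulated with agonist L165041 at 300 nM final during compound exposure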). To be noted: HEK293H PPARd-UAS-bla, beta-lactamase FRET ratio, antagonist, 17 h; series mostly up to 62 µM. A digest of the protocol:
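HEK293H UAS-bla, PPARd; agonist L165041 300 nM final with cpd in DMSO; 37 C 17 h; FRET substrate, RT 2 h; fluorescence intensity.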

For assay [8], the target named is Bile acid receptor (Homo sapiens) (UniProt Q96RI1). Description: qHTS assay to identify small molecule antagonists of the farnesoid-X-receptor (FXR) signaling pathway (AID 743217; active = well fitted inhibition curve with a large enough effect in the signal ratio in the repeat runs, not every such curve was filed as active; the % refers to the signal ratio). To be noted: HEK293T FXR-UAS-bla, beta-lactamase ratio, CDCA-stimulated, 16 h; series mostly up to 62.6 µM. A digest of the protocol: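 GeneBLAzer FXR-UAS-bla HEK 293T, CDCA-stimulated (50 uM final). Compound treatment 16 h, 37 °C. Detection: beta-lactamase cleavage of B/G FRET substrate, fluorescence.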
Chain of Bile acid receptor (Homo sapiens) (Q96RI1 whole entry, looked up): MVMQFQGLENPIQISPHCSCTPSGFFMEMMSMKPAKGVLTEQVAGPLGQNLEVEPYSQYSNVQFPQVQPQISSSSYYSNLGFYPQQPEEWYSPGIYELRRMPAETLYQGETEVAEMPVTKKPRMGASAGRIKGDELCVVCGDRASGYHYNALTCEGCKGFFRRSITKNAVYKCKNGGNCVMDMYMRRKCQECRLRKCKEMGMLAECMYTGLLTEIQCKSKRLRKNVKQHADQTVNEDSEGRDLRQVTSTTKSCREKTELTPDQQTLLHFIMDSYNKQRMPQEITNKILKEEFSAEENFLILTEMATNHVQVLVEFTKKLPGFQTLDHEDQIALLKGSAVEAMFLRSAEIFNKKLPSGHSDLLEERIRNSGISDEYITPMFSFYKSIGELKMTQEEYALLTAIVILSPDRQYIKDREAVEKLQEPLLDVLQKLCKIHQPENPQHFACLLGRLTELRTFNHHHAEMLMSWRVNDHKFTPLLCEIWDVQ

Assay [9] has the same target. Description: qHTS assay to identify small molecule agonists of the farnesoid-X-receptor (FXR) signaling pathway (AID 743220; active = well fitted activation curve with a large enough effect in the signal ratio in the repeat runs, not every such curve was filed as active; the % refers to the signal ratio). To be noted: HEK293T FXR-UAS-bla, beta-lactamase FRET ratio, 16 h; series mostly up to 62.6 µM. A digest of the protocol:
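Beta-lactamase reporter under UAS control in GeneBLAzer FXR HEK 293T cells (5000/well) measured with LiveBLAzer FRET substrate after 2 h at room temperature. Compound exposure lasted 16 h at 37C.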

In assay [10] the target is Vitamin D3 receptor (Homo sapiens) (UniProt P11473). Description: qHTS assay to identify small molecule agonists of the vitamin D receptor (VDR) signaling pathway (AID 743222; calls by dose curve). To be noted: HEK293T VDR-UAS-bla, beta-lactamase FRET ratio, 16 h; series mostly up to 63.5 µM. A digest of the protocol: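 In VDR-bla cells, compound-induced beta-lactamase expression is quantified by FRET substrate fluorescence. Treatment lasts 16 h at 37C; substrate develops 2 h at room temperature.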
Chain of Vitamin D3 receptor (Homo sapiens) (P11473 whole entry, looked up): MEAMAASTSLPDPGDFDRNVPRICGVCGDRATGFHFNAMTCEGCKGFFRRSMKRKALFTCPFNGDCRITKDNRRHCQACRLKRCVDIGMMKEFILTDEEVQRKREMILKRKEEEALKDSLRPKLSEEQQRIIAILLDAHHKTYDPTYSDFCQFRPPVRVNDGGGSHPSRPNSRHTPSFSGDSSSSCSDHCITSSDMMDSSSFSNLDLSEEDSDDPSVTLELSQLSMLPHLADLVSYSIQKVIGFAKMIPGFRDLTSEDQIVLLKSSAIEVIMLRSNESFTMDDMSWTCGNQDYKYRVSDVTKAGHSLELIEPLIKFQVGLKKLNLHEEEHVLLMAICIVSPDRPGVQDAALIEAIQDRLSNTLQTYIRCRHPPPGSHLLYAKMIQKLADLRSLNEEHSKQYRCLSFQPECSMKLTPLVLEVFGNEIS

A short description of assay [11]: qHTS assay to identify small molecule antagonists of the peroxisome proliferator-activated receptor delta (PPARd) signaling pathway - cell viability counter screen (AID 743213). Also: potency is read from the fitted curve at half-maximal effect; nearly all actives have a fitted effect of over 50% in size. To be noted: PPARd-bla HEK293H viability, CellTiter-Glo luminescence, 17 h; series mostly up to 62 µM. A digest of the protocol:
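Luminescence from CellTiter-Glo, added after the bla read and incubated 30 min at room temperature, gives viability of HEK293H PPARd-bla cells exposed to compounds for 17 h at 37 C with 300 nM L165041.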

Assay [12] can be described thus: qHTS assay to identify small molecule agonists of the farnesoid-X-receptor (FXR) signaling pathway - cell viability counter screen (AID 743218). Also: potency is read from the fitted curve at half-maximal effect; nearly all actives have a fitted effect of over 45% in size. To be noted: FXR-bla HEK293T viability, CellTiter-Glo luminescence, 16 h; series mostly up to 62.6 µM. In outline:
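Parallel cytotoxicity test: compound-treated (16 h, 37 C) HEK 293T FXR-bla reporter cells were lysed with CellTiter-Glo and luminescence recorded.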

Assay [13] is described as follows: qHTS assay to identify small molecule antagonists of the farnesoid-X-receptor (FXR) signaling pathway - cell viability counter screen (AID 743221; active = well fitted cell-killing curve with a large enough effect in the repeat runs, not every such curve was filed as active; also: potency is read from the fitted curve at half-maximal effect; nearly all actives have a fitted effect of over 50% in size). To be noted: FXR-bla HEK293T viability, CellTiter-Glo luminescence, 16 h; series mostly up to 62.6 µM. A digest of the protocol: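 HEK 293T FXR-bla cells, 5 h pre-incubation; compound + CDCA 50 uM final, 16 h, 37 C; beta-lactamase FRET read first, then CellTiter-Glo luminescence, 30 min RT.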

A short description of assay [14]: qHTS assay to identify small molecule agonists of the vitamin D receptor (VDR) signaling pathway - cell viability counter screen (AID 743224). Also: potency is read from the fitted curve at half-maximal effect; nearly all actives have a fitted effect of over 50% in size. To be noted: VDR-bla HEK293T viability, CellTiter-Glo luminescence, 16 h; series mostly up to 62.6 µM. A digest of the protocol: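 Plated VDR-bla cells (4 h, 37C) received compound, incubated 16 h, then LiveBLAzer substrate 2 h RT; CellTiter-Glo added afterwards, luminescence read at 30 min.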

Assay [15] in a line: qHTS assay to identify small molecule antagonists of the vitamin D receptor (VDR) signaling pathway - cell viability counter screen (AID 743225). To be noted: VDR-bla HEK293T viability, CellTiter-Glo luminescence, 16 h; series mostly up to 61 µM. In outline:
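Viability counter screen run in the same wells as the beta-lactamase reporter assay: HEK 293T VDR-UAS-bla cells, 16 h compound exposure at 37C with 3 nM (final) 1-alpha,25-dihydroxyvitamin D3. CellTiter-Glo luminescence, 30 min, room temperature.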

The target of assay [16] is Nuclear receptor ROR-gamma (Homo sapiens) (UniProt P51449). Description: qHTS assay to identify small molecule antagonists of the retinoid-related orphan receptor gamma (ROR-gamma) signaling pathway (AID 1159521; also: nearly all actives have a fitted effect of over 50% in size; also: potency is read from the fitted curve at half-maximal effect). To be noted: Tet-on RORgamma CHO cells, RORE-luciferase, 16 h; series mostly up to 92.4 µM. A digest of the protocol:
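Luminescence readout (ONE-Glo, 30 min RT) after 16 h doxycycline induction; loss of signal scored as antagonism. CHO cells with TET-inducible RORγ and RORE-LUC reporter; compounds added 2 h before 1 uM final doxycycline.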

Assay [17] can be described thus: qHTS assay to identify small molecule antagonists of the retinoic acid receptor (RAR) signaling pathway (AID 1159552; also: nearly all actives have a fitted effect of over 50% in size; also: potency is read from the fitted curve at half-maximal effect). To be noted: C3RL4 RARE luciferase reporter, retinol-stimulated, 6 h; series mostly up to 92.4 µM. In outline: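 Luminescence from a RARE luciferase reporter in C3RL4 cells served as read-out. Cells received compounds together with 1 uM final retinol and incubated 6 hr at 37 C before detection reagent was added for 30 min at room temperature.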

Assay [18] concerns the target Peroxisome proliferator-activated receptor delta (Homo sapiens) (UniProt Q03181). Description: qHTS assay to identify small molecule agonists of the peroxisome proliferator-activated receptor delta (PPARd) signaling pathway (AID 743212; calls by dose curve). To be noted: HEK293H PPARd-UAS-bla, beta-lactamase FRET ratio, 17 h; series mostly up to 62.6 µM. A digest of the protocol: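 GeneBLAzer UAS-bla HEK293H cells carrying a PPARδ construct were exposed to compounds at 37 °C. Beta-lactamase activity was read by FRET fluorescence after 2 h at room temperature with LiveBLAzer B/G substrate.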

Assay [19] addresses Vitamin D3 receptor (Homo sapiens) (UniProt P11473). Description: qHTS assay to identify small molecule antagonists of the vitamin D receptor (VDR) signaling pathway (AID 743223; active = well fitted inhibition curve with a large enough effect in the signal ratio in the repeat runs, not every such curve was filed as active; the % refers to the signal ratio). To be noted: VDR-UAS-bla HEK293T, beta-lactamase FRET ratio, 16 h; series mostly up to 61 µM. A digest of the protocol: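 Beta-lactamase reporter read-out: FRET substrate fluorescence after 2 h at room temperature, following 16 h exposure of VDR-bla cells to test compound plus 3 nM (final) 1alpha,25-dihydroxyvitamin D3 agonist at 37C.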

Results filed as inconclusive are left out. The source made the active and inactive calls. Unless noted, calls follow the shape of the dose curve; as a rule, active = well fitted curve in the direction sought with a large enough effect in the repeat runs; inconclusive = weak or mixed curves; inactive = no such curve, though single readings can be large; an effect the other way counts as inactive or inconclusive.

Chain of Retinoic acid receptor RXR-alpha (Homo sapiens) (P19793 whole entry, looked up): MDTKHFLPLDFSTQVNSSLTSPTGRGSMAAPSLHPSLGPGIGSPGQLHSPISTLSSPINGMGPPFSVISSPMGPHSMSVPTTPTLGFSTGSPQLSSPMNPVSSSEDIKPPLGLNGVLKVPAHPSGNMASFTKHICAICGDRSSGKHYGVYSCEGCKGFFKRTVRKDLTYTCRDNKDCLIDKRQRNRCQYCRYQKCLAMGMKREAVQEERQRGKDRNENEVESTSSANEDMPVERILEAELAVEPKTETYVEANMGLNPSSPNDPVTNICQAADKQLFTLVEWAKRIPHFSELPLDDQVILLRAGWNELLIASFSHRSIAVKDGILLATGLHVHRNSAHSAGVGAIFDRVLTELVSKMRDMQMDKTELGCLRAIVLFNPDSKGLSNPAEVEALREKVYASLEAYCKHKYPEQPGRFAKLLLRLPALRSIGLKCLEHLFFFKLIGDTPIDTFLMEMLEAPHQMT
Chain of Peroxisome proliferator-activated receptor delta (Homo sapiens) (Q03181 whole entry, looked up): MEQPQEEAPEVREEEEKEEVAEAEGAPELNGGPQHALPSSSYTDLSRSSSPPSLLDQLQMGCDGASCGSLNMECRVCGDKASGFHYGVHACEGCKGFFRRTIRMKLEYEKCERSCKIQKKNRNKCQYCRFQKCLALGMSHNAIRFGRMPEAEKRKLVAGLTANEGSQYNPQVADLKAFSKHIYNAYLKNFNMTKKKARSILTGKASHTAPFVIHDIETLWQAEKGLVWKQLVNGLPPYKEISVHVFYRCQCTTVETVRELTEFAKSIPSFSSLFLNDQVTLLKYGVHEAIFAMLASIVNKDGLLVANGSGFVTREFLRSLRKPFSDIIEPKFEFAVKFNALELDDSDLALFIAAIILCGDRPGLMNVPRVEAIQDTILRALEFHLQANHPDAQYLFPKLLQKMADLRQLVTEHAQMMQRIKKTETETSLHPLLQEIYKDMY

Regarding `CC1=CC[C@@H](C(C)(C)O)CC1`, the Potency result in [1], in assay [2], in assay [3], in assay [4] and in [5] was “inactive” throughout.

`COc1cccc(-c2ccc(/C=C\CN3CCCCCC3)cc2Cl)c1`: the values for the Potency in [6] and in assay [4] were 48.7 µM (active) and 43.4 µM (active), respectively. In addition, the Potency result in assay [7] and in assay [8] was “inactive” each time. The result in assay [9] and in assay [10] was inactive.

Take `Cc1cc(Br)ccc1NC(=O)CCl`: the Potency in [6] was 24.5 µM (active); in assay [11], 24.5 µM (active); in assay [12], 24.5 µM (active); in assay [13], 19.5 µM (active); in assay [14], 12.3 µM (active); in [15], 19.5 µM (active). Further, in assay [4], the Potency is 21.9 µM (active). Further, the Potency entry in assay [5] is “inactive”.

In the case of `CC(C)(C)c1ccc(OC2CCCCC2O)cc1` (stereo unspecified), the Potency result in assay [16] and in [17] was “inactive” in each case.

Consider `CCCCCCCCCCCCCCCCCCNC(=O)OC1CCN(C(=O)OC[C@H](COC(=O)N(Cc2cccc[n+]2CC)C(=O)c2ccccc2OC)OC)CC1`, for which the Potency in assay [6] was 10.6 µM (active); in [11], 33.5 µM (active); in [12], 26.6 µM (active); in assay [14], 26.6 µM (active); in [15], 21.3 µM (active); in [16], 29.8 µM (active). Besides, the Potency in assay [4] was 23.9 µM (active); in assay [17], 26.6 µM (active). In addition, the result in [18] was inactive. Further, the Potency entry in assay [19] is “inactive”.

Take `Nc1c(Br)cc([N+](=O)[O-])cc1Br`: the Potency result in assay [1], in assay [2], in [3], in assay [4], in [5] and in assay [17] was “inactive” in each case.

Consider `c1ccc(C[P+](c2ccccc2)(c2ccccc2)c2ccccc2)cc1`, for which the Potency entry in [1], in [2] and in assay [5] was “inactive” each time.

In the case of `O=S(=O)(c1ccc(OCc2ccccc2)cc1)c1ccccc1O`, the Potency result in [4] is “inactive”.

With `Clc1ccc2c(Cl)ccnc2c1`, the Potency result in assay [2], in assay [3], in assay [4], in [5] and in [17] was “inactive” each time.

Regarding `O=[N+]([O-])c1ccc(CO)cc1`, the Potency result in [2], in assay [3], in assay [4], in [5] and in assay [17] was “inactive” each time.

The values above are taken from PubChem BioAssay (Tox21).
